# Measurements as given in PubChem BioAssay (Tox21).
# Records with an inconclusive call do not appear. Entries that show only a call come without a potency. A number with no mark means an inactive call. Calls of active or inactive are those of the source. Calls follow the shape of the full dose curve.
# Assay: qHTS assay for small molecule disruptors of the mitochondrial membrane potential - cell viability (AID 720634); also: nearly all actives have a fitted effect of over 20% in size;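 as to activity change, negative = cytotoxicity: human HepG2 liver cancer cells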
# Conditions: HepG2 viability, ATP luminescence (CellTiter-Glo), 1 h; series mostly up to 83.2 µM; activity change, negative = cytotoxicity: at the top concentration
# Procedure, shortened: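 HepG2 cells, 2,000 per well, attached overnight, then treated 1 hr at 37 C, 5% CO2. Viability read as ATP by CellTiter-Glo luminescence after 30 min at room temperature. Read in the same wells as the m-MPI membrane-potential dye assay.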
# Potency is read from the fitted curve at half-maximal effect.
Compound,Potency,"activity change, negative = cytotoxicity [%]"
CCc1ccccc1O,inactive,
CN(C)c1cccc(O)c1,inactive,
O=C1N=C(O)CN1/N=C/c1ccc(-c2ccc([N+](=O)[O-])cc2)o1,inactive,
C=C1CC[C@H](O)CC1=C/C=C1\CCC[C@]2(C)[C@@H]([C@H](C)/C=C/[C@H](C)C(C)C)CC[C@@H]12,inactive,
O=[N+]([O-])c1cc(N(CCO)CCO)ccc1NCCO,inactive,
CCCCC(CC)COC(C)=O (stereo not given),inactive,
OCC#CCO,inactive,
Cc1cc(NS(=O)(=O)c2ccc(N)cc2)no1,inactive,
CC1CC(OC(=O)c2ccccc2O)CC(C)(C)C1 (stereo not given),inactive,
Oc1ccc2ccccc2c1N=Nc1ccccc1,27.3 µM (active),
O=C1CCCCC1,inactive,
O=C(O)c1ccc([N+](=O)[O-])cc1,inactive,
CC(C)n1c(/C=C/[C@@H](O)C[C@@H](O)CC(=O)O)c(-c2ccc(F)cc2)c2ccccc21,inactive,
CC1COc2ccccc2N1C(=O)C(Cl)Cl (stereo not given),inactive,
CCCCCCC(C)(C)S,inactive,
CC(=O)[C@@]1(O)CC[C@H]2[C@@H]3CCC4=CC(=O)CC[C@]4(C)[C@H]3CC[C@@]21C,inactive,
CC(C)NCC(O)COc1cccc2ccccc12 (stereo not given),inactive,
CCCCCCCCCCC=CC1CC(=O)OC1=O (stereo not given),,11.5
Cc1cc(O)cc(C)c1Cl,inactive,
NCCNCCNCCNCCN,inactive,
Cc1ccc(C(=O)O)o1,inactive,
CC(C)(C)C(=O)C1C(=O)c2ccccc2C1=O,inactive,
CCCCOCCOCCOC(=O)CCCCC(=O)OCCOCCOCCCC,inactive,
OC1CCCC1,inactive,
Oc1ccc2ccccc2c1,,-8.36
